Twelve compounds from PubChem BioAssay (NCI) can be followed below.

Assay [1] in a line: NCI Yeast Anticancer Drug Screen. Data for the rad50 strain (AID 155).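 Note: 0% = growth of vehicle-only cultures of the same strain.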 The conditions noted are these: S. cerevisiae rad50 strain growth inhibition, active compounds read high. A digest of the protocol:
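Genetically altered yeast (DNA repair pathway); compound treatment; growth inhibition vs vehicle ctrl.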

Assay [2] is described as follows: NCI Yeast Anticancer Drug Screen. Data for the mec2-1 strain (AID 157). To be noted: S. cerevisiae mec2-1 strain, active compounds read high. In outline:
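Mutant yeast (mec2-1) grown with compound; growth inhibition relative to vehicle control reported.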

Assay [3] can be described thus: NCI Yeast Anticancer Drug Screen. Data for the sgs1 mgt1 strain (AID 161).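 Note: 0% = growth of cultures given vehicle only.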 The conditions noted are these: S. cerevisiae sgs1 mgt1 strain, active compounds read high. In outline: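 Yeast cells carrying a defined DNA-repair defect were exposed to test compounds. Growth inhibition was measured relative to vehicle-treated controls.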
A short description of assay [4]: NCI Yeast Anticancer Drug Screen. Data for the cln2 rad14 strain (AID 165).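 Note: 0% = growth equal to vehicle treated cultures.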 To be noted: S. cerevisiae cln2 rad14 strain, active compounds read high. A digest of the protocol: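 Readout is yeast growth inhibition versus vehicle-treated controls, using a strain with cln2 and rad14 alterations exposed to compound.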
Assay [5] in a line: NCI Yeast Anticancer Drug Screen. Data for the bub3 strain (AID 167). To be noted: S. cerevisiae bub3 mutant strain, active compounds read high. A digest of the protocol: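 Yeast carrying a defined mutation is treated with each compound, and growth is compared with that of vehicle-exposed cells to give inhibition.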
Assay [6] in a line: NCI Yeast Anticancer Drug Screen. Data for the mlh1 rad18 strain (AID 175). The conditions noted are these: S. cerevisiae mlh1 rad18 strain growth inhibition, active compounds read high. In outline: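 Genetically defined yeast (DNA repair-deficient) exposed to compounds; growth inhibition determined relative to vehicle.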
Setting [7] is: at 5.0 µM (retest, dose inferred, filed as 0.5).
The mark [8] stands for this setting: at 50.0 µM (retest, dose inferred, filed as 5.0).

SMILES strings stand for the structures. Compounds without any hit were thinned out: in the full panel of roughly 79,000, 15% have a hit. Unmarked numbers belong to inactive results. The source made the active and inactive calls. Cut-off read from the data, not from the text of the source: active = growth inhibition above about 70%; inactive = the rest.

In the case of `COc1ccc(N=NC(C#N)C#N)cc1`, the growth inhibition in assay [1] (setting [7]) was 32%; in assay [1] (setting [8]), 95% (active); in assay [2] (setting [7]) it was 6%; in assay [2] (setting [8]), 97% (active); in assay [3] (setting [7]), 24%; in assay [3] (setting [8]) it was 98% (active). Further, the growth inhibition in assay [4] (setting [7]) was 2%; in assay [4] (setting [8]) it was 96% (active); in assay [5] (setting [7]), 1%; in assay [5] (setting [8]) it was 98% (active); in assay [6] (setting [7]) it was -10%; in assay [6] (setting [8]) it was 96% (active).
For `OCCNC(c1ccc(Cl)cc1)C(O)c1ccc(Cl)cc1` (centres undefined), the growth inhibition in assay [1] (setting [7]) was 5%; in assay [1] (setting [8]) it was 62%; in assay [2] (setting [7]), -3%; in assay [2] (setting [8]), 13%; in assay [3] (setting [7]), 0%; in assay [3] (setting [8]), 77% (active). Besides, the growth inhibition was 11% in assay [4] (setting [7]); 8% in assay [4] (setting [8]); 6% in assay [5] (setting [7]); 55% in assay [5] (setting [8]); -4% in assay [6] (setting [7]); 59% in assay [6] (setting [8]).
For the compound `CCCCC(CC)CNC(=O)/C=C\C(=O)O` (centres undefined), the growth inhibition is 15% in assay [1] (setting [7]); 85% (active) in assay [1] (setting [8]); 11% in assay [2] (setting [7]); 67% in assay [2] (setting [8]); 10% in assay [3] (setting [7]); 96% (active) in assay [3] (setting [8]). For the same compound, the growth inhibition is -3% in assay [4] (setting [7]); 60% in assay [4] (setting [8]); 6% in assay [5] (setting [7]); 83% (active) in assay [5] (setting [8]); 15% in assay [6] (setting [7]); 91% (active) in assay [6] (setting [8]).
As for `Cc1ccc2[nH]cc(CC(=O)O)c2c1`, the growth inhibition in assay [1] (setting [7]) was 95% (active); in assay [1] (setting [8]) it was 99% (active); in assay [2] (setting [7]), 97% (active); in assay [2] (setting [8]), 100% (active); in assay [3] (setting [7]), 99% (active); in assay [3] (setting [8]), 100% (active). In addition, the growth inhibition in assay [4] (setting [7]) is 42%; in assay [4] (setting [8]), 99% (active); in assay [5] (setting [7]), 99% (active); in assay [5] (setting [8]), 100% (active); in assay [6] (setting [7]) it was 85% (active); in assay [6] (setting [8]), 99% (active).
Turning to `CCCCNC(=O)C(C)O` (centres undefined), the growth inhibition was 5% in assay [1] (setting [7]); 23% in assay [1] (setting [8]); 0% in assay [2] (setting [7]); 3% in assay [2] (setting [8]); 0% in assay [3] (setting [7]); 4% in assay [3] (setting [8]). The growth inhibition was 5% in assay [4] (setting [7]); 0% in assay [4] (setting [8]); 1% in assay [5] (setting [7]); -2% in assay [5] (setting [8]); 3% in assay [6] (setting [7]); 8% in assay [6] (setting [8]).
With `N#CC(c1ccccc1)C(c1ccccc1)c1ccccc1` (centres undefined), the growth inhibition is 13% in assay [1] (setting [7]); 67% in assay [1] (setting [8]); 9% in assay [2] (setting [7]); 89% (active) in assay [2] (setting [8]); 9% in assay [3] (setting [7]); 92% (active) in assay [3] (setting [8]). For the same compound, the growth inhibition was 20% in assay [4] (setting [7]); 55% in assay [4] (setting [8]); 13% in assay [5] (setting [7]); 87% (active) in assay [5] (setting [8]); -24% in assay [6] (setting [7]); 80% (active) in assay [6] (setting [8]).
As to `O=C1C=CC(=O)C2=C1CC=CC2`, the growth inhibition in assay [1] (setting [7]) was -12%; in assay [1] (setting [8]), 99% (active); in assay [2] (setting [7]), -2%; in assay [2] (setting [8]), 99% (active); in assay [3] (setting [7]) it was 29%; in assay [3] (setting [8]) it was 100% (active). The growth inhibition in assay [4] (setting [7]) was -6%; in assay [4] (setting [8]), 75% (active); in assay [5] (setting [7]), 26%; in assay [5] (setting [8]), 100% (active); in assay [6] (setting [7]), 48%; in assay [6] (setting [8]) it was 97% (active).
As to `CN(C)c1cc(N)c(Cc2c(N)cc(N(C)C)cc2Cl)c(Cl)c1`, the growth inhibition is 5% in assay [1] (setting [7]); 97% (active) in assay [1] (setting [8]); -2% in assay [2] (setting [7]); 97% (active) in assay [2] (setting [8]); -4% in assay [3] (setting [7]); 98% (active) in assay [3] (setting [8]). In addition, the growth inhibition is 8% in assay [4] (setting [7]); 96% (active) in assay [4] (setting [8]); 6% in assay [5] (setting [7]); 97% (active) in assay [5] (setting [8]); 1% in assay [6] (setting [7]); 97% (active) in assay [6] (setting [8]).
With `C=CCCCCCCCCC(=O)NN`, the growth inhibition in assay [1] (setting [7]) is 18%; in assay [1] (setting [8]), 92% (active); in assay [2] (setting [7]), -1%; in assay [2] (setting [8]), 79% (active); in assay [3] (setting [7]), 15%; in assay [3] (setting [8]) it was 92% (active). Moreover, the growth inhibition is -8% in assay [4] (setting [7]); 81% (active) in assay [4] (setting [8]); 0% in assay [5] (setting [7]); 85% (active) in assay [5] (setting [8]); -25% in assay [6] (setting [7]); 91% (active) in assay [6] (setting [8]).
In the case of `O=C(O)c1ccc(-c2ccccc2)cc1`, the growth inhibition in assay [1] (setting [7]) was 12%; in assay [1] (setting [8]), 80% (active); in assay [2] (setting [7]), 0%; in assay [2] (setting [8]) it was 38%; in assay [3] (setting [7]) it was 12%; in assay [3] (setting [8]), 69%. The growth inhibition in assay [4] (setting [7]) was -1%; in assay [4] (setting [8]), 39%; in assay [5] (setting [7]), -1%; in assay [5] (setting [8]), 42%; in assay [6] (setting [7]) it was -1%; in assay [6] (setting [8]) it was 47%.
Turning to `CC(C)c1cc([N+](=O)[O-])c(O)c([N+](=O)[O-])c1`, the growth inhibition is 46% in assay [1] (setting [7]); 92% (active) in assay [1] (setting [8]); 14% in assay [2] (setting [7]); 75% (active) in assay [2] (setting [8]); 13% in assay [3] (setting [7]); 78% (active) in assay [3] (setting [8]). In addition, the growth inhibition was 18% in assay [4] (setting [7]); 76% (active) in assay [4] (setting [8]); 29% in assay [5] (setting [7]); 89% (active) in assay [5] (setting [8]); 24% in assay [6] (setting [7]); 91% (active) in assay [6] (setting [8]).
For `COc1ccc(C(N)=O)cc1`, the growth inhibition was 14% in assay [1] (setting [7]); 2% in assay [1] (setting [8]); -3% in assay [2] (setting [7]); 0% in assay [2] (setting [8]); -5% in assay [3] (setting [7]); 3% in assay [3] (setting [8]). Moreover, the growth inhibition was -3% in assay [4] (setting [7]); -11% in assay [4] (setting [8]); -6% in assay [5] (setting [7]); -5% in assay [5] (setting [8]); 16% in assay [6] (setting [7]); 24% in assay [6] (setting [8]).
